Values joined by “and” are separate entries in the source; they are usually repeats but may differ in a detail not shown here. Equal entries are not always repeated. In all, about 5,500 compounds went through this assay and about 2,000 (36%) were called active. Inconclusive results (about 18%) are left out. No stated cut-off is given here; in the data, active means normalized growth mostly below about 0.91 (no sharp cut-off); inconclusive means no clear call, values can overlap the other calls; inactive means mostly above about 0.92. Some of the results follow.
Experiment: chemical genetic growth profiling, strain panel (AID 1159580);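 further: tested at 20 µM; growth read once vehicle control cultures reached saturation at 30 °C; 1 = growth at the plate median or of vehicle wells; lower values mean less growth of the strain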
Conditions: S. cerevisiae deletion strains, growth OD

Measured: normalized growth

CCCCN1CCCCC1C(=O)Nc1c(C)cccc1C (configuration not stated)
inactive: locus YAL013W, strain DEP1, hits give low values 1.02 | locus YAL021C, strain ccr4, hits give low values 0.992 | locus YAL026C, strain drs2, hits give low values 1.01 | locus YAL030W, strain snc1, hits give low values 0.991 | locus YBL061C, strain skt5, hits give low values 0.992 | locus YBR009C, strain hhf1, hits give low values 0.976 | locus YBR021W, strain FUR4, hits give low values 1.01 | locus YBR023C, strain chs3, hits give low values 0.977 | locus YBR171W, strain sec66, hits give low values 0.991 | locus YBR229C, strain ROT2, hits give low values 1.02 | locus YBR231C, strain swc5, hits give low values 0.995 | locus YBR279W, strain paf1, hits give low values 0.994 | locus YCL011C, strain gbp2, hits give low values 0.986 | locus YCL016C, strain dcc1, hits give low values 1 | locus YCL029C, strain bik1, hits give low values 0.986 | locus YCL061C, strain MRC1, hits give low values 0.981 | locus YCL069W, strain vba3, hits give low values 0.99 | locus YCR088W, strain abp1, hits give low values 0.986 | locus YDL005C, strain med2, hits give low values 0.984 | locus YDL035C, strain GPR1, hits give low values 1.03 | locus YDL040C, strain nat1, hits give low values 1 | locus YDL074C, strain BRE1, hits give low values 1.01 | locus YDL101C, strain DUN1, hits give low values 1.01 | locus YDL134C, strain PPH21, hits give low values 1.01 | locus YDL185W, strain tfp1, hits give low values 0.995 | locus YDL192W, strain arf1, hits give low values 1 | locus YDR001C, strain nth1, hits give low values 0.978 | locus YDR069C, strain doa4, hits give low values 0.972 | locus YDR101C, strain arx1, hits give low values 1 | locus YDR137W, strain rgp1, hits give low values 0.965 | locus YDR150W, strain NUM1, hits give low values 1.02 | locus YDR159W, strain sac3, hits give low values 0.984 | locus YDR162C, strain NBP2, hits give low values 1.02 | locus YDR195W, strain ref2 0.967 | locus YDR297W, strain sur2, hits give low values 0.986 | locus YDR318W, strain mcm21, hits give low values 0.995 | locus YDR334W, strain swr1, hits give low values 0.969 | locus YDR335W, strain msn5, hits give low values 0.987 | locus YDR388W, hits give low values 0.986 | locus YDR392W, strain spt3, hits give low values 0.991 | locus YDR502C, strain sam2, hits give low values 1 | locus YEL003W, strain gim4, hits give low values 0.983 | locus YEL037C, strain rad23, hits give low values 0.993 | locus YEL061C, strain CIN8 (second series), hits give low values 0.973 | locus YEL061C, strain CIN8, hits give low values 1.01 | locus YER015W, strain faa2, hits give low values 0.992 | locus YER016W, strain bim1, hits give low values 0.987 | locus YER110C, hits give low values 0.995 | locus YER111C, strain swi4, hits give low values 1.01 | locus YER155C, strain BEM2 (second series), hits give low values 0.997 | locus YER155C, strain BEM2, hits give low values 1 | locus YER167W, strain BCK2, hits give low values 1.03 | locus YFR010W, strain ubp6, hits give low values 0.974 | locus YGL078C, strain dbp3, hits give low values 0.996 | locus YGL086W, strain mad1, hits give low values 1.01 | locus YGL167C, strain pmr1, hits give low values 0.992 | locus YGL173C, strain kem1, hits give low values 1.01 | locus YGL227W, strain vid30, hits give low values 0.973 | locus YGL240W, strain doc1, hits give low values 0.98 | locus YGL248W, strain PDE1, hits give low values 1.02 | locus YGL253W, strain hxk2, hits give low values 0.994 | locus YGR078C, strain PAC10, hits give low values 1.01 | locus YGR135W, strain pre9, hits give low values 0.997 | locus YGR229C, strain SMI1, hits give low values 1.01 | locus YGR252W, strain gcn5, hits give low values 1.06 | locus YHR013C, strain ard1, hits give low values 0.988 | locus YHR027C, strain rpn1, hits give low values 0.99 | locus YHR030C, strain SLT2, hits give low values 1.01 and 0.987 | locus YHR079C, strain IRE1 (second series), hits give low values 0.99 | locus YHR079C, strain IRE1, hits give low values 0.975 | locus YHR094C, strain hxt1, hits give low values 0.997 | locus YHR129C, strain ARP1, hits give low values 1.01 | locus YHR142W, strain chs7, hits give low values 0.999 | locus YHR200W, strain rpn10, hits give low values 0.986 | locus YIL066C, strain RNR3, hits give low values 1.01 | locus YIL073C, strain SPO22, hits give low values 0.989 | locus YIL125W, strain kgd1, hits give low values 0.997 | locus YIR030C, strain dcg1, hits give low values 0.992 | locus YJL092W, strain hpr5, hits give low values 0.969 | locus YJL095W, strain BCK1 (second series), hits give low values 0.995 | locus YJL095W, strain BCK1, hits give low values 1 and 0.971 | locus YJL115W, strain asf1, hits give low values 0.998 | locus YJL129C, strain trk1, hits give low values 0.966 | locus YJL134W, strain LCB3, hits give low values 1.01 | locus YJL154C, strain vps35, hits give low values 0.991 | locus YJL164C, strain tpk1, hits give low values 0.978 | locus YJL166W, strain qcr8, hits give low values 0.994 | locus YJL168C, strain set2, hits give low values 0.99 | locus YJL187C, strain SWE1 (second series), hits give low values 1.01 | locus YJL187C, strain SWE1, hits give low values 0.99 | locus YJR043C, strain POL32, hits give low values 1.01 | locus YJR066W, strain TOR1, hits give low values 0.957

From PubChem BioAssay AID1159580 (chemical genetic matrix, 2015)
